According to PubChem BioAssay (NCI):
Several values for one entry are separate records, joined by “and”; a condition that tells them apart may be missing. Equal values may be shown once. About 83,000 compounds went through this panel and 20% of them were active in at least one assay; those are over-represented in the sample as a whole.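 Cells were grown in 96-well plates and exposed to the test compound at a single concentration for 48 hours; results are reported as percent growth, with values below 10 considered active.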 Activity calls are given as the source filed them. Where a SMILES comes first, the peptide text is derived from it. The star is where a group is joined. Trt = c1ccc(C(c2ccccc2)(c2ccccc2)*)cc1; Cbz = O=C(OCc1ccccc1)*

Legend:
Assay in all cases: NCI-60 one-dose screen, 48 h (100 = growth as untreated, 0 = no growth, -100 = all killed)
Details in all cases: 10 µM unless noted
HCT-15 colon = tested on: HCT-15 colon
HT29 colon = tested on: HT29 colon
SNB-75 CNS = tested on: SNB-75 CNS
U251 CNS = tested on: U251 CNS
PC-3 prostate = tested on: PC-3 prostate
SK-MEL-5 melanoma = tested on: SK-MEL-5 melanoma
UACC-62 melanoma = tested on: UACC-62 melanoma
LOX IMVI melanoma = tested on: LOX IMVI melanoma
SK-MEL-28 melanoma = tested on: SK-MEL-28 melanoma
EKVX NSCLC = tested on: EKVX NSCLC
SN12C renal = tested on: SN12C renal
UO-31 renal = tested on: UO-31 renal
TK-10 renal = tested on: TK-10 renal
ACHN renal = tested on: ACHN renal
CAKI-1 renal = tested on: CAKI-1 renal
CCRF-CEM leukemia = tested on: CCRF-CEM leukemia
MOLT-4 leukemia = tested on: MOLT-4 leukemia
A498 renal = tested on: A498 renal
SK-MEL-2 melanoma = tested on: SK-MEL-2 melanoma

Measured: growth

COc1cc(/C=C/C(C)=O)ccc1O
inactive: HCT-15 colon 96.9% and 96.3% | HT29 colon 109% and 125% | SNB-75 CNS 98.4% and 82.5% | U251 CNS 103% and 104% | PC-3 prostate 92.5% and 102% | SK-MEL-5 melanoma 97% and 113% | UACC-62 melanoma 88.5% and 107% | LOX IMVI melanoma 104% | SK-MEL-28 melanoma 112% and 103% | EKVX NSCLC 91.8% and 112% | SN12C renal 98.1% and 104% | UO-31 renal 66% and 88.4% | TK-10 renal 97.7% and 142% | ACHN renal 95.9% and 95% | CAKI-1 renal 93.4% and 115% | CCRF-CEM leukemia 28.4% and 78.1% | MOLT-4 leukemia 95.8% and 87.2%

C/C=C1\SC(=S)NC1=O
inactive: HCT-15 colon 98.9% | HT29 colon 108% | SNB-75 CNS 88.5% | U251 CNS 96.2% | PC-3 prostate 95.1% | SK-MEL-5 melanoma 99.8% | UACC-62 melanoma 97.8% | LOX IMVI melanoma 101% | SK-MEL-28 melanoma 107% | EKVX NSCLC 95.1% | SN12C renal 101% | UO-31 renal 91.6% | TK-10 renal 98.4% | ACHN renal 106% | CAKI-1 renal 99.3% | A498 renal 108% | MOLT-4 leukemia 103%

CC(=Nc1ccc(N(C)C)cc1)c1ccccc1
inactive: HCT-15 colon 68.5% | HT29 colon 35.2% | SNB-75 CNS 86% | U251 CNS 27.2% | PC-3 prostate 37.8% | SK-MEL-5 melanoma 54.6% | UACC-62 melanoma 68% | LOX IMVI melanoma 60.2% | EKVX NSCLC 58.6% | SN12C renal 50.4% | UO-31 renal 55% | TK-10 renal 72.6% | ACHN renal 59.8% | CAKI-1 renal 79.8% | CCRF-CEM leukemia 52.2% | MOLT-4 leukemia 66.7%

NC(N)=N/N=C/c1ccc([N+](=O)[O-])o1
inactive: HCT-15 colon 68.1% | HT29 colon 33.2% | SNB-75 CNS 106% | U251 CNS 80.8% | PC-3 prostate 90% | SK-MEL-5 melanoma 90.4% | UACC-62 melanoma 92.9% | LOX IMVI melanoma 82.1% | SK-MEL-2 melanoma 83.4% | EKVX NSCLC 122% | SN12C renal 86.6% | UO-31 renal 88.8% | TK-10 renal 115% | ACHN renal 92.8% | CAKI-1 renal 106% | A498 renal 105% | CCRF-CEM leukemia 87.9% | MOLT-4 leukemia 103%

N#CC1C(=O)SC2c3ccccc3C(=O)c3ccccc3C12 (stereo not given)
inactive: HCT-15 colon 111% | HT29 colon 97.7% | SNB-75 CNS 96.3% | U251 CNS 92% | PC-3 prostate 82.1% | SK-MEL-5 melanoma 97.2% | LOX IMVI melanoma 95.3% | SK-MEL-28 melanoma 112% | SK-MEL-2 melanoma 98.5% | EKVX NSCLC 107% | SN12C renal 101% | UO-31 renal 89.5% | TK-10 renal 99.5% | ACHN renal 114% | CAKI-1 renal 88% | A498 renal 105% | CCRF-CEM leukemia 95% | MOLT-4 leukemia 99.6%

COC(=O)C(CSC(c1ccccc1)(c1ccccc1)c1ccccc1)NC(=O)C(CC(N)=O)NC(=O)OCc1ccccc1 (stereo not drawn) (Cbz-Asn-Cys(Trt)-OMe; configuration not given here)
inactive: HCT-15 colon 13.7% | HT29 colon 33.7% | SNB-75 CNS 20.3% | U251 CNS 50.2% | PC-3 prostate 36.9% | SK-MEL-5 melanoma 14.1% | SK-MEL-28 melanoma 24.4% | EKVX NSCLC 36.6% | SN12C renal 29.2% | UO-31 renal 58.4% | TK-10 renal 48.4% | ACHN renal 28.3% | CAKI-1 renal 44.3% | CCRF-CEM leukemia 40.3%
active: LOX IMVI melanoma -12% | SK-MEL-2 melanoma -23% | MOLT-4 leukemia 3.12%

COc1cc(/C=C(/C)C[N+](=O)[O-])ccc1O
inactive: HCT-15 colon 46.1% | HT29 colon 101% | SNB-75 CNS 78.4% | U251 CNS 92% | PC-3 prostate 93.8% | SK-MEL-5 melanoma 101% | UACC-62 melanoma 83.6% | LOX IMVI melanoma 47.5% | SK-MEL-28 melanoma 54.3% | SK-MEL-2 melanoma 96.9% | EKVX NSCLC 109% | SN12C renal 86.3% | UO-31 renal 73.3% | TK-10 renal 87.4% | ACHN renal 95.9% | CAKI-1 renal 84.3% | CCRF-CEM leukemia 56.9% | MOLT-4 leukemia 80.6%

N#CSCc1ccc(CSC#N)c(Cl)c1
inactive: HCT-15 colon 37.1% | HT29 colon 34.7% | SNB-75 CNS 32.2% | U251 CNS 85.8% | PC-3 prostate 81.6% | SK-MEL-5 melanoma 65.2% | UACC-62 melanoma 72.2% | LOX IMVI melanoma 46.6% | SK-MEL-28 melanoma 83.3% | SK-MEL-2 melanoma 86.2% | EKVX NSCLC 90.9% | SN12C renal 50.5% | UO-31 renal 36.7% | TK-10 renal 94.3% | ACHN renal 56.5% | CAKI-1 renal 41.7% | A498 renal 91.9% | CCRF-CEM leukemia 19.3% | MOLT-4 leukemia 28.9%

O=C(/C=C/c1cccc(Cl)c1)c1ccccc1
inactive: HCT-15 colon 56.7% and 62.8% | HT29 colon 95.2% and 32.4% | SNB-75 CNS 104% and 95.2% | U251 CNS 75.9% and 45% | PC-3 prostate 96% and 88.8% | SK-MEL-5 melanoma 94% and 93.4% | UACC-62 melanoma 81.5% | LOX IMVI melanoma 60.5% and 20.8% | SK-MEL-28 melanoma 114% and 109% | EKVX NSCLC 93.5% | SN12C renal 92.3% and 81% | UO-31 renal 77.7% and 70% | TK-10 renal 84.8% | ACHN renal 90.7% and 81.5% | CAKI-1 renal 90.8% and 75.4% | CCRF-CEM leukemia 74.1% and 63.7% | MOLT-4 leukemia 90.7% and 86.1%

S=C(N/N=C/c1ccccn1)Nc1ccccn1
active: SK-MEL-5 melanoma -22.2% | LOX IMVI melanoma 5.96% | SK-MEL-2 melanoma -5.58% | CCRF-CEM leukemia -14.8% | MOLT-4 leukemia -27.6%
inactive: HCT-15 colon 23.8% | HT29 colon 10.4% | SNB-75 CNS 46.1% | U251 CNS 10.1% | PC-3 prostate 33.4% | SK-MEL-28 melanoma 21.5% | EKVX NSCLC 41.4% | SN12C renal 33.7% | UO-31 renal 13% | TK-10 renal 31.4% | ACHN renal 15.9% | CAKI-1 renal 13.2%

Oc1ccc(/C=N/NC(=S)Nc2ccccc2)nc1
inactive: HCT-15 colon 24.8% | HT29 colon 34.6% | SNB-75 CNS 31.4% | U251 CNS 14.7% | PC-3 prostate 23.3% | EKVX NSCLC 32.6% | SN12C renal 20.2% | TK-10 renal 31.2% | ACHN renal 12.3%
active: SK-MEL-5 melanoma -45.3% | UACC-62 melanoma -9.22% | LOX IMVI melanoma -18.7% | UO-31 renal -2.11% | CAKI-1 renal 7.96% | CCRF-CEM leukemia 6.28% | MOLT-4 leukemia -35.2%
